Source: PubChem BioAssay (NCI)
About 83,000 compounds went through this panel and 20% of them were active in at least one assay; those are over-represented in the sample as a whole.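 Values shown are percent growth following 48 h exposure of cells in 96-well plates to a single concentration of compound; below 10 was considered active.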 Calls of active or inactive are those of the source.

Tests used:
Experiment in all cases: NCI-60 one-dose screen, 48 h (100 = growth as untreated, 0 = no growth, -100 = all killed)
Conditions in all cases: 10 µM unless noted
HCT-15 colon = test system: HCT-15 colon
HT29 colon = test system: HT29 colon
SNB-75 CNS = test system: SNB-75 CNS
SNB-19 CNS = test system: SNB-19 CNS
U251 CNS = test system: U251 CNS
PC-3 prostate = test system: PC-3 prostate
SK-MEL-5 melanoma = test system: SK-MEL-5 melanoma
UACC-62 melanoma = test system: UACC-62 melanoma
LOX IMVI melanoma = test system: LOX IMVI melanoma
SK-MEL-28 melanoma = test system: SK-MEL-28 melanoma

Measured: growth

C=CC1(C)C(O[Si](C)(C)C(C)(C)C)CC2C3OC(=O)NC31c1cccc3c1[C@H](C(=O)N3C)C2(C)C (stereo not given in full)
inactive: HCT-15 colon 32.2% | HT29 colon 57.2% | SNB-75 CNS 74.4% | SNB-19 CNS 78.7% | U251 CNS 67% | PC-3 prostate 10.6% | SK-MEL-5 melanoma 25.9% | UACC-62 melanoma 29.4% | LOX IMVI melanoma 63% | SK-MEL-28 melanoma 63.7%

Cc1ccc(N=Nc2c(N)nn(-c3ccccc3)c2N)cc1
inactive: HCT-15 colon 21% | HT29 colon 11.7% | SNB-75 CNS 32.6% | SNB-19 CNS 46.7% | U251 CNS 28.2% | PC-3 prostate 56.7% | UACC-62 melanoma 31.5% | LOX IMVI melanoma 47.1% | SK-MEL-28 melanoma 56.8%
active: SK-MEL-5 melanoma -18.6%

CCCNc1nc2ccccc2c2c(=O)c3cccc(Cl)c3sc12
inactive: HCT-15 colon 89.7% | HT29 colon 81.8% | SNB-75 CNS 82.3% | SNB-19 CNS 110% | U251 CNS 97.9% | PC-3 prostate 88.5% | SK-MEL-5 melanoma 97.6% | UACC-62 melanoma 84.3% | LOX IMVI melanoma 90.2% | SK-MEL-28 melanoma 115%

Cn1cc(C(=O)c2nc(-c3c[nH]c4ccc(Br)cc34)no2)c2cc(Br)ccc21
inactive: HCT-15 colon 56.1% | HT29 colon 44% | SNB-75 CNS 73.7% | SNB-19 CNS 86.2% | U251 CNS 52% | PC-3 prostate 39.3% | SK-MEL-5 melanoma 83.4% | UACC-62 melanoma 86.1% | LOX IMVI melanoma 78.3% | SK-MEL-28 melanoma 92%

COc1ccc2cc(-c3cnc4nonc4n3)ccc2c1
active: UACC-62 melanoma 2.86%
inactive: HCT-15 colon 22.7% | HT29 colon 13.4% | SNB-75 CNS 15.8% | SNB-19 CNS 37.7% | U251 CNS 16.9% | PC-3 prostate 25.5% | SK-MEL-5 melanoma 31.8% | LOX IMVI melanoma 25.5% | SK-MEL-28 melanoma 86.3%

O=C1NC(=C(Cl)Cl)/C(=N/S(=O)(=O)NCCc2c[nH]c3ccccc23)N1
inactive: HCT-15 colon 98.6% | HT29 colon 15% | SNB-75 CNS 78.5% | SNB-19 CNS 53.9% | U251 CNS 33.8% | PC-3 prostate 83.5% | SK-MEL-5 melanoma 74.3% | UACC-62 melanoma 61.2% | LOX IMVI melanoma 29.8% | SK-MEL-28 melanoma 84%

COc1cccc(Nc2ccnc3[nH]c4ccc([N+](=O)[O-])cc4c23)c1
inactive: HCT-15 colon 31.4% | HT29 colon 24.3% | SNB-75 CNS 21% | SNB-19 CNS 37.4% | U251 CNS 42% | PC-3 prostate 48.2% | SK-MEL-5 melanoma 38.7% | UACC-62 melanoma 24.2% | LOX IMVI melanoma 52.2% | SK-MEL-28 melanoma 65.7%

Cc1ncc(C(=O)Nc2ccc(CN3CCN(C)CC3)c(C(F)(F)F)c2)cc1C#Cc1cnc(N)c2ccncc12
active: HCT-15 colon -31.8% | HT29 colon -44.8% | SNB-75 CNS -67.7% | SNB-19 CNS -45.6% | U251 CNS -92.7% | PC-3 prostate -50.6% | SK-MEL-5 melanoma -90.8% | UACC-62 melanoma -83.8% | LOX IMVI melanoma -93.3% | SK-MEL-28 melanoma -81.3%

COC(c1ccc2ccccc2c1)C(C)C(F)F (stereo not given)
inactive: HCT-15 colon 112% | HT29 colon 98.2% | SNB-75 CNS 95.9% | SNB-19 CNS 101% | U251 CNS 102% | PC-3 prostate 96.6% | SK-MEL-5 melanoma 112% | UACC-62 melanoma 93.4% | LOX IMVI melanoma 101% | SK-MEL-28 melanoma 96.3%

COc1cc2c3c(c1O)-c1ccccc1[C@@H]1OC(=O)N(CC2)[C@H]31
inactive: HCT-15 colon 100% | HT29 colon 106% | SNB-75 CNS 90.5% | SNB-19 CNS 104% | U251 CNS 94.8% | PC-3 prostate 70.7% | SK-MEL-5 melanoma 96.1% | UACC-62 melanoma 90.1% | LOX IMVI melanoma 99.1% | SK-MEL-28 melanoma 118%

COc1ccc(-c2cc(C(=O)N3N=C(c4ccc(N)cc4)CC3c3ccccc3)c3ccccc3n2)cc1 (stereo not given)
active: SNB-75 CNS -1.79%
inactive: HCT-15 colon 24.6% | HT29 colon 10.3% | SNB-19 CNS 47.8% | U251 CNS 36.9% | PC-3 prostate 32.5% | SK-MEL-5 melanoma 36.2% | UACC-62 melanoma 40.3% | LOX IMVI melanoma 39.7% | SK-MEL-28 melanoma 53.1%

CC(O)c1ncc(/C=C2\SC(=S)N(Cc3ccccc3)C2=O)s1 (stereo not given)
inactive: HCT-15 colon 97.4% | HT29 colon 59.4% | SNB-75 CNS 102% | SNB-19 CNS 106% | U251 CNS 87.9% | PC-3 prostate 97.3% | SK-MEL-5 melanoma 93.7% | UACC-62 melanoma 99.4% | LOX IMVI melanoma 92.7% | SK-MEL-28 melanoma 92.2%

Cc1[nH]c(C(=O)Nc2cccc(OC3CCNCC3)c2)c(Cl)c1Cl
active: HT29 colon -36.2% | UACC-62 melanoma -55.7% | SK-MEL-28 melanoma -63.5%
inactive: HCT-15 colon 51% | SNB-75 CNS 82.3% | SNB-19 CNS 74.6% | U251 CNS 63.9% | PC-3 prostate 62.9% | SK-MEL-5 melanoma 85.5% | LOX IMVI melanoma 40.9%

O=C(Nc1ncc(Cc2ccccc2Cl)s1)c1cccs1
inactive: HCT-15 colon 32% | HT29 colon 43.6% | SNB-75 CNS 89.6% | SNB-19 CNS 82.9% | U251 CNS 60.8% | PC-3 prostate 64% | SK-MEL-5 melanoma 73.3% | UACC-62 melanoma 45.9% | LOX IMVI melanoma 62.5% | SK-MEL-28 melanoma 85.2%

COc1ccc(/C=C/C(=O)c2cc3c(N)c(C(=O)Nc4ccc(OC)cc4)sc3nc2C)cc1
active: HT29 colon -18% | SNB-75 CNS 2.43% | SK-MEL-5 melanoma 9.81%
inactive: HCT-15 colon 20.6% | SNB-19 CNS 16.3% | U251 CNS 20.2% | PC-3 prostate 32.3% | UACC-62 melanoma 21.8% | LOX IMVI melanoma 31.6% | SK-MEL-28 melanoma 55.7%

CCOC(=O)n1cc(-c2nonc2-c2cn(C)c3ccccc23)c2ccccc21
inactive: HCT-15 colon 31.2% | HT29 colon 12.8% | SNB-75 CNS 16.3% | SNB-19 CNS 35.3% | U251 CNS 26.7% | PC-3 prostate 48.1% | SK-MEL-5 melanoma 46.3% | UACC-62 melanoma 30.6% | LOX IMVI melanoma 41.7% | SK-MEL-28 melanoma 57.4%

CCc1ccc(CCC(=O)Nc2ncc(Cc3ccc(Cl)cc3)s2)o1
active: HT29 colon 8.1% | SNB-75 CNS -7.87%
inactive: HCT-15 colon 21.9% | SNB-19 CNS 50.6% | U251 CNS 22.8% | PC-3 prostate 29.3% | SK-MEL-5 melanoma 34.6% | UACC-62 melanoma 33.3% | LOX IMVI melanoma 47.6% | SK-MEL-28 melanoma 66.3%

N#C/C(=C\c1ccc(Cl)cc1Cl)C(=O)Nc1ncc(Cc2ccc(Cl)c(Cl)c2)s1
inactive: HCT-15 colon 37.7% | HT29 colon 66.3% | SNB-75 CNS 97.9% | SNB-19 CNS 97.7% | U251 CNS 90.9% | PC-3 prostate 79.3% | SK-MEL-5 melanoma 97.8% | UACC-62 melanoma 35.2% | LOX IMVI melanoma 34.4% | SK-MEL-28 melanoma 99.6%

O=C1Nc2ccc(F)cc2/C1=N/c1nnc(Sc2ccccc2)s1
inactive: HCT-15 colon 98.3% | HT29 colon 105% | SNB-75 CNS 80.2% | SNB-19 CNS 105% | U251 CNS 91.4% | PC-3 prostate 91.7% | SK-MEL-5 melanoma 86.7% | UACC-62 melanoma 88.8% | LOX IMVI melanoma 90.9% | SK-MEL-28 melanoma 116%

CCOC(=O)c1c(C)c2c(n1C)CSc1cc(S(=O)(=O)c3ccccc3)c(=O)[nH]c1-2
active: HT29 colon 0.904% [100 µM] | SK-MEL-5 melanoma -6.57% [100 µM] | UACC-62 melanoma 1.08% [100 µM]
inactive: HCT-15 colon 24.7% [100 µM] | SNB-75 CNS 32.1% [100 µM] | SNB-19 CNS 43.3% [100 µM] | U251 CNS 35.7% [100 µM] | PC-3 prostate 15.9% [100 µM] | LOX IMVI melanoma 31.9% [100 µM] | SK-MEL-28 melanoma 41% [100 µM]

Cc1[nH]c(C(=O)Nc2ccc(C(N)=O)cc2NC(C)C)c(Cl)c1Cl
inactive: HCT-15 colon 92.9% | HT29 colon 106% | SNB-75 CNS 69% | SNB-19 CNS 103% | U251 CNS 91.4% | PC-3 prostate 77.4% | SK-MEL-5 melanoma 88.1% | UACC-62 melanoma 91.4% | LOX IMVI melanoma 96.2% | SK-MEL-28 melanoma 105%

c1ccc(CCc2ccccc2-c2cc(-c3ccccc3)on2)cc1
inactive: HCT-15 colon 83.6% | HT29 colon 68.2% | SNB-75 CNS 80.5% | SNB-19 CNS 90.3% | U251 CNS 95.3% | PC-3 prostate 89.1% | SK-MEL-5 melanoma 78.9% | UACC-62 melanoma 71.1% | LOX IMVI melanoma 92.2% | SK-MEL-28 melanoma 93.9%

CC(C)CSc1oc(-c2ccccc2)nc1S(=O)(=O)c1ccccc1
inactive: HCT-15 colon 93.7% | HT29 colon 86.2% | SNB-75 CNS 89.3% | SNB-19 CNS 102% | U251 CNS 84.2% | PC-3 prostate 79.9% | SK-MEL-5 melanoma 90.7% | UACC-62 melanoma 66.9% | LOX IMVI melanoma 96.1% | SK-MEL-28 melanoma 115%

C(/C=C/c1ccccc1)=Nc1ccc(CCc2ccc(N=C/C=C/c3ccccc3)cc2)cc1
inactive: HCT-15 colon 15.9% | HT29 colon 36.4% | SNB-75 CNS 116% | SNB-19 CNS 88.1% | U251 CNS 75% | PC-3 prostate 71.7% | SK-MEL-5 melanoma 96.6% | UACC-62 melanoma 73.6% | LOX IMVI melanoma 73.1% | SK-MEL-28 melanoma 109%

CCN(CC)CCNC(=O)c1ccc(-c2nc3ccc4[nH]ncc4c3c3c2CCCC3)cc1
inactive: HCT-15 colon 28.3% | HT29 colon 68.3% | SNB-75 CNS 54.2% | SNB-19 CNS 85.4% | U251 CNS 54.9% | PC-3 prostate 57.2% | SK-MEL-5 melanoma 69.8% | UACC-62 melanoma 33.8% | LOX IMVI melanoma 46% | SK-MEL-28 melanoma 73.2%

O=C1Nc2ccccc2C2c3cccn3-c3ccccc3N12 (stereo not given)
inactive: HCT-15 colon 53.9% | HT29 colon 31.7% | SNB-75 CNS 40% | SNB-19 CNS 88.9% | U251 CNS 60.2% | PC-3 prostate 66.9% | SK-MEL-5 melanoma 80% | UACC-62 melanoma 57.6% | LOX IMVI melanoma 74.2% | SK-MEL-28 melanoma 94.1%

O=C(CSc1nc2ccc([N+](=O)[O-])cc2[nH]1)Nc1ccc(Br)cc1
inactive: HCT-15 colon 56.1% | HT29 colon 75.1% | SNB-75 CNS 61.6% | SNB-19 CNS 65.6% | U251 CNS 36.3% | PC-3 prostate 44.1% | SK-MEL-5 melanoma 26.3% | UACC-62 melanoma 20.8% | LOX IMVI melanoma 63.5% | SK-MEL-28 melanoma 54.5%
